# Measurements taken from PubChem BioAssay (Tox21).
# Records with an inconclusive call do not appear. Where a call stands in place of a potency, no number is given. Values without a mark were called inactive. Active and inactive are the calls of the source. Unless noted, the call rests on the fitted dose curve; in most records, active means well fitted curve in the direction sought with a large enough effect in the repeat runs; inconclusive means weak or mixed curves; inactive means no such curve, though single readings can be large; an effect the other way counts as inactive or inconclusive.
# Tests used:
# [1] = qHTS assay to identify small molecule antagonists of the retinoid acid receptor (RAR) signaling pathway - cell viability counter screen (AID 1159551); further: nearly all actives have a fitted effect of over 35% in size
# In short: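 Viability of C3RL4 cells is quantified from ATP by luminescence after 6 h treatment at 37 C with compounds and 1 uM retinol.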
# [2] = qHTS assay to identify small molecule antagonists of the retinoic acid receptor (RAR) signaling pathway (AID 1159552; further: nearly all actives have a fitted effect of over 50% in size; further: potency means the concentration at half of the fitted maximal effect)
# In short: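 Luminescent RARE reporter read-out in C3RL4 cells: 6 hr co-treatment at 37 C of test compounds with retinol at 1 uM final. Cells plated overnight beforehand; luciferase reagent incubated 30 min at room temperature before reading.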
# [3] = qHTS assay to identify small molecule agonists of the retinoic acid receptor (RAR) signaling pathway (AID 1159553); further: potency means the concentration at half of the fitted maximal effect
# In short: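 Compounds dissolved in DMSO were pinned onto C3RL4 cells seeded the previous day, and plates were held 6 hr at 37 C. RARE-driven luciferase output was then read by luminescence.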
# [4] = qHTS assay to identify small molecule antagonists of the estrogen related receptor (ERR) signaling pathway from Tox21 library - cell viability counter screen (AID 1224834); further: nearly all actives have a fitted effect of over 30% in size; further: potency means the concentration at half of the fitted maximal effect
# In short: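 In this quantitative HTS format, ERR cells receive compounds in DMSO and are incubated for 17.5 h at 37 C. Live-cell protease activity is then detected with CellTiter-Fluor.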
# [5] = biological target: Luciferin 4-monooxygenase (Photinus pyralis) (UniProt P08659); assay: qHTS assay to identify small molecule inhibitors of firefly luciferase (AID 1224835); further: nearly all actives have a fitted effect of over 25% in size; further: potency means the concentration at half of the fitted maximal effect; on activity change, negative = inhibition: series mostly up to about 120 µM
# In short: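 Quantitative HTS format; KM concentrations of both substrates. Purified P. pyralis FLuc activity quantified from luminescence images.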
# [6] = qHTS assay to identify small molecule agonists of the constitutive androstane receptor (CAR) signaling pathway - cell viability counter screen (AID 1224836); further: nearly all actives have a fitted effect of over 45% in size; further: potency means the concentration at half of the fitted maximal effect; on viability change, negative = cytotoxic: series mostly up to about 92 µM
# In short: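 Cell viability multiplexed with the CAR agonist screen: CellTiter-Fluor fluorescence after 23 hr at 37 C. HepG2-CYP2B6-hCAR cells got compounds at 15 concentrations with PK11195 at 0.75 uM final.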
# [7] = qHTS assay to identify small molecule antagonists of the constitutive androstane receptor (CAR) signaling pathway - cell viability counter screen (AID 1224837); further: series mostly up to about 92 µM; nearly all actives have a fitted effect of over 45% in size
# In short: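 In quantitative HTS format, compounds at 15 concentrations were applied to HepG2 cells double-transfected with hCAR and CYP2B6-2.2kb under 50 nM CITCO stimulation; live-cell protease activity was read after 23 hr via CellTiter-Fluor.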
# [8] = biological target: Nuclear receptor subfamily 1 group I member 3 (Homo sapiens) (UniProt Q14994); assay: qHTS assay to identify small molecule antagonists of the constitutive androstane receptor (CAR) signaling pathway (AID 1224838); further: nearly all actives have a fitted effect of over 40% in size; further: potency means the concentration at half of the fitted maximal effect
# In short: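 CITCO-stimulated (50 nM final) HepG2 cells stably transfected with hCAR and CYP2B6-2.2kb luciferase were exposed to compounds at 15 concentrations for 24 h at 37 C/5% CO2. A luciferase reagent was added and luminescence recorded after 30 min.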
# [9] = qHTS assay to identify small molecule antagonists of the estrogen related receptor signaling pathway with the pleiotropic PPARgamma coactivator (PGC) from Tox21 10K library - cell viability counter screen (AID 1224840; active means well fitted cell-killing curve with a large enough effect in the repeat runs, not every such curve was filed as active; further: nearly all actives have a fitted effect of over 40% in size; further: potency means the concentration at half of the fitted maximal effect)
# In short: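 Viability counter screen, PGC/ERR cells: 17.5 h compound exposure at 37 C, CellTiter-Fluor fluorescence endpoint.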
# [10] = qHTS assay to identify small molecule antagonists of the estrogen related receptor signaling pathway with the pleiotropic PPARgamma coactivator (PGC) from Tox21 10K library (AID 1224841; call rule not given here; further: series mostly up to about 92 µM; actives are mostly falling curves and most rising ones were filed inactive; nearly all actives have a fitted effect of over 50% in size)
# In short: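 In the PGC/ERR line, DMSO solutions of test chemicals are pin-delivered to 2,000 cells/well six hours after dispensing. Following eighteen hours' incubation, One-Glo reagent is added and luminescence recorded.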
# [11] = biological target: Thyrotropin receptor (Homo sapiens) (UniProt P16473); assay: qHTS assay to identify small molecule agonists of the thyroid stimulating hormone receptor (TSHR) signaling pathway (AID 1224843; calls by dose curve; further: nearly all actives have a fitted effect of over 45% in size)
# In short: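 Compounds are titrated over 15 concentrations, in triplicate, onto TSHR-HEK293 cells seeded at 800/well. Plates sit 30 min at room temperature before cAMP-d2 and anti-cAMP cryptate are added; signal is read after a further hour.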
# [12] = qHTS assay to identify small molecule agonists of the hypoxia (HIF-1) signaling pathway - cell viability counter screen (AID 1224844; calls by dose curve; further: nearly all actives have a fitted effect of over 50% in size; further: potency means the concentration at half of the fitted maximal effect)
# In short: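 Same wells as the HIF-1 reporter screen; ME-180 cells carrying HRE-bla, 17 hr treatment at 37C; CellTiter-Glo luminescence read after 30 min at room temperature.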
# [13] = qHTS assay to identify small molecule agonists of the estrogen related receptor signaling pathway with the pleiotropic PPARgamma coactivator (PGC) from Tox21 10K library (AID 1224842); further: nearly all actives have a fitted effect of over 15% in size; further: potency means the concentration at half of the fitted maximal effect
# In short: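 PGC/ERR reporter cells (NTP line) were seeded 2,000 per well, rested 6 h at 37 C/5% CO2, then pin-dosed with compounds in DMSO for 18 h at 37 C; luciferase read by One-Glo luminescence after 30 min at room temperature.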
# [14] = biological target: Nuclear receptor subfamily 1 group I member 3 (Homo sapiens) (UniProt Q14994); assay: qHTS assay to identify small molecule agonists of the constitutive androstane receptor (CAR) signaling pathway (AID 1224839); further: nearly all actives have a fitted effect of over 15% in size; further: potency means the concentration at half of the fitted maximal effect;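 on activation: HepG2 cells stably carrying human CAR and a CYP2B6 luciferase reporter; series mostly up to about 92 µM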
# In short: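 Luminescent ONE-Glo read-out after 24 hr, 37 C exposure of double-stable HepG2-CYP2B6-hCAR reporter cells to a 15-point compound series, in the presence of 0.75 uM PK11195 (final).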
# [15] = qHTS assay to identify small molecule antagonists of the estrogen related receptor (ERR) signaling pathway - cell viability counter screen (AID 1224818); further: series mostly up to about 46 µM
# In short: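 Cytotoxicity check run alongside the ERR antagonist screen: cells exposed to test compounds 17.5 h at 37 C, viability taken as CellTiter-Fluor fluorescence intensity.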
# [16] = qHTS assay to identify small molecule antagonists of the estrogen related receptor signaling pathway with the pleiotropic PPARgamma coactivator (PGC) cell viability counter screen (AID 1224822; further: series mostly up to about 46 µM)
# In short: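 Viable cell signal (CellTiter-Fluor, 30 min, 37 C/5% CO2) was measured in PGC/ERR cells after a 17.5 h compound incubation.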
# Luciferin 4-monooxygenase (Photinus pyralis), sequence (P08659 whole entry, looked up): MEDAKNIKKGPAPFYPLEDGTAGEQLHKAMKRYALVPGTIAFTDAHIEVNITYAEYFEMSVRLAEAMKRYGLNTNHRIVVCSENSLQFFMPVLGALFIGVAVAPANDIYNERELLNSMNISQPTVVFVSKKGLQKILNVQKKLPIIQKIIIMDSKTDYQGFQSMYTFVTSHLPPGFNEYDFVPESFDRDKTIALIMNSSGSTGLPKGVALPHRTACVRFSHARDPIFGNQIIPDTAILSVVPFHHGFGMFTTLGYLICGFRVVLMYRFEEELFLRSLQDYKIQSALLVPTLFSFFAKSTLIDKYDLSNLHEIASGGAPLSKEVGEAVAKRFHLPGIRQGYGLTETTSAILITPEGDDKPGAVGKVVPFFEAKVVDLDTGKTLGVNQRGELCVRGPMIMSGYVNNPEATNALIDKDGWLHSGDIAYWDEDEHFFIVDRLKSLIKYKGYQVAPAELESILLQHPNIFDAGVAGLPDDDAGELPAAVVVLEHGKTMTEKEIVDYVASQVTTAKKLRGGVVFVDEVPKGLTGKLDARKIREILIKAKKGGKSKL
# Thyrotropin receptor (Homo sapiens), sequence (P16473 whole entry, looked up): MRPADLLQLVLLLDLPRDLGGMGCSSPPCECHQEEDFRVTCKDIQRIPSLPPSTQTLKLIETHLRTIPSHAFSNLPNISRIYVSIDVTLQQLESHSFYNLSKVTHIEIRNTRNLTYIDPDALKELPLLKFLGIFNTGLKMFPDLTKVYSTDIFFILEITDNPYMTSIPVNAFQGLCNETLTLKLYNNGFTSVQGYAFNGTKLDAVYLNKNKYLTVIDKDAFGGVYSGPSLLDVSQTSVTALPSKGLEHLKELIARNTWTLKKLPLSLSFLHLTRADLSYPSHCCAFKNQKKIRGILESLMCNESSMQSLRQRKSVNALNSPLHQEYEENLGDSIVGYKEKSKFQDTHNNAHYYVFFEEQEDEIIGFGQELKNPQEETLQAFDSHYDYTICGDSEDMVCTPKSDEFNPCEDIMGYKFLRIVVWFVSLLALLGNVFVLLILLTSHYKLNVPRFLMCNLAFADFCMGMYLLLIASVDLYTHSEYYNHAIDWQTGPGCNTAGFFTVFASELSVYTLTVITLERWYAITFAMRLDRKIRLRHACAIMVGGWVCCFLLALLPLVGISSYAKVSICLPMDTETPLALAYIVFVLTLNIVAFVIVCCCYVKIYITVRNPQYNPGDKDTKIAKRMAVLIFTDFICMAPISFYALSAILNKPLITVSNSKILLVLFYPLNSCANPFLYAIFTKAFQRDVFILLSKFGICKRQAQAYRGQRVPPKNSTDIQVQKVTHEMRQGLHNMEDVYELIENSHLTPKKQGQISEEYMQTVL
# Nuclear receptor subfamily 1 group I member 3 (Homo sapiens), sequence (Q14994 whole entry, looked up): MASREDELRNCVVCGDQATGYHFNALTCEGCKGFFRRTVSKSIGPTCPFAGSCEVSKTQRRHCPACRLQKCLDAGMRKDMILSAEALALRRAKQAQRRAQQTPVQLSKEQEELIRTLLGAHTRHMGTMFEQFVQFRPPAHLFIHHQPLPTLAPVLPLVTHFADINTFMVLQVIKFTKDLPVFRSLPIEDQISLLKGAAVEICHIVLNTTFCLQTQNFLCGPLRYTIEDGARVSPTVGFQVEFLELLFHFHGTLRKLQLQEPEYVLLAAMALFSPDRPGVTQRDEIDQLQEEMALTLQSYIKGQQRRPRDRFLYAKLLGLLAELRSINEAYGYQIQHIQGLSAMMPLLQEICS
compound,measurement,setting,value
CCN1CCN(c2cc(-c3ccc(F)cc3)c3c(n2)CCCCCC3)CC1,"activity change, negative = cytotoxicity",[1],0.574% [at 19 µM]
same,"activity, negative = inhibition",[2],9.21% [at 19 µM]
same,Potency,[3],inactive
same,"viability change, negative = cytotoxic",[4],0.165% [at 19 µM]
same,"activity change, negative = inhibition",[5],-0.963% [at 23.6 µM]
same,"viability change, negative = cytotoxic",[6],4.47% [at 19 µM]
same,"activity change, negative = cytotoxicity",[7],3.17% [at 19 µM]
same,"activity, negative = inhibition",[8],16.5% [at 19 µM]
same,"viability change, negative = cytotoxic",[9],18% [at 19 µM]
same,"activity, negative = inhibition",[10],3.89% [at 19 µM]
same,activation,[11],-12.2% [at 19 µM]
same,"activity change, negative = cytotoxicity",[12],0.919% [at 15.8 µM]
c1cc2c3c(c1)ccc1cccc(c13)C2,Potency,[1],inactive
same,Potency,[2],inactive
same,Potency,[3],inactive
same,Potency,[4],inactive
same,Potency,[6],inactive
same,Potency,[7],inactive
same,Potency,[8],inactive
same,Potency,[9],inactive
same,Potency,[10],inactive
same,Potency,[13],inactive
same,Potency,[11],inactive
O=S(=O)(O)CCCN1CCOCC1,Potency,[1],inactive
same,Potency,[2],inactive
same,Potency,[3],inactive
same,Potency,[4],inactive
same,Potency,[5],inactive
same,Potency,[6],inactive
same,Potency,[7],inactive
same,Potency,[9],inactive
same,Potency,[10],inactive
same,Potency,[13],inactive
same,Potency,[11],inactive
same,Potency,[12],inactive
NC(=O)c1ccccc1N,Potency,[1],inactive
same,Potency,[2],inactive
same,Potency,[3],inactive
same,Potency,[4],inactive
same,Potency,[5],inactive
same,Potency,[6],inactive
same,Potency,[7],inactive
same,Potency,[8],inactive
same,Potency,[9],inactive
same,Potency,[10],inactive
same,Potency,[11],inactive
same,Potency,[12],inactive
CN(C)c1ccc(N=Nc2ccccc2C(=O)O)cc1,Potency,[1],inactive
same,Potency,[2],inactive
same,Potency,[3],1.09 µM (active)
same,Potency,[4],48.6 µM (active)
same,Potency,[5],3.17 µM (active)
same,Potency,[8],inactive
same,Potency,[14],10.9 µM (active)
same,Potency,[9],27.3 µM (active)
CCCCNc1c(C(=O)OCC)c(C)nc2c1cnn2CC,Potency,[1],inactive
same,Potency,[2],inactive
same,Potency,[3],inactive
same,Potency,[15],inactive
same,Potency,[16],inactive
same,Potency,[4],inactive
same,Potency,[5],inactive
same,Potency,[8],inactive
same,Potency,[9],inactive
same,Potency,[11],inactive
same,Potency,[12],inactive
Cc1nc(Nc2ncc(C(=O)Nc3c(C)cccc3Cl)s2)cc(N2CCN(CCO)CC2)n1,Potency,[1],inactive
same,Potency,[2],16.8 µM (active)
same,Potency,[3],inactive
same,Potency,[4],13.3 µM (active)
same,Potency,[5],inactive
same,Potency,[6],7.5 µM (active)
same,Potency,[8],9.44 µM (active)
same,Potency,[14],inactive
same,Potency,[10],inactive
same,Potency,[13],0.0944 µM (active)
same,Potency,[11],inactive
same,Potency,[12],inactive
COC(=O)CC#N,Potency,[1],inactive
same,Potency,[2],inactive
same,Potency,[3],inactive
same,Potency,[4],inactive
same,Potency,[5],inactive
same,Potency,[7],inactive
same,Potency,[14],inactive
same,Potency,[9],inactive
same,Potency,[11],inactive
same,Potency,[12],inactive
Cc1ccc(-n2[nH]c(C)c(N=Nc3cccc(-c4cccc(C(=O)O)c4)c3O)c2=O)cc1C,Potency,[1],inactive
same,Potency,[2],inactive
same,Potency,[3],29.8 µM (active)
same,Potency,[4],29.8 µM (active)
same,Potency,[5],38.9 µM (active)
same,Potency,[6],inactive
same,Potency,[7],inactive
same,Potency,[8],inactive
same,Potency,[14],inactive
same,Potency,[11],inactive
same,Potency,[12],6.74 µM (active)
